Experimental data reported in PubChem BioAssay (EPA / NIEHS).
Inconclusive results are not listed. The source made the active and inactive calls. The calls were made as follows, unless noted: active = hit-call score of the fitted dose curve at least 0.9, where 1 is the maximum; inconclusive = response in the unintended direction; inactive = score below 0.9.

Experiments:
[1] = ATG_PPRE_CIS: Attagene CIS-FACTORIAL HepG2 Assay for human Peroxisome Proliferator-activated Response Element (PPRE) (AID 2282958; active = hit-call score of the fitted dose curve at least 0.9, where 1 is the maximum; inactive = score below 0.9); settings: HepG2 PPRE cis-element reporter, Attagene transcription factor profiling; actives raise or lower the signal
Method in brief: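 Read-out: fluorescent reporter mRNA fragments resolved by capillary electrophoresis after RT-PCR. HepG2 cells carried transiently transfected PPRE-driven cis reporter constructs and were dosed for 24 h; gain or loss of signal fitted relative to DMSO.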

[2] = molecular target: Glucocorticoid receptor (Homo sapiens) (UniProt P04150); test: ATG_GR_TRANS: Attagene TRANS-FACTORIAL HepG2 Assay for human Glucocorticoid Receptor (GR) (AID 2282978); settings: HepG2 Attagene TRANS GR reporter, mRNA transcription;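 also: activators score as hits since higher reporter transcript over DMSO is fitted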
Chain of Glucocorticoid receptor (Homo sapiens) (P04150 whole entry, looked up, the tested form may be a part): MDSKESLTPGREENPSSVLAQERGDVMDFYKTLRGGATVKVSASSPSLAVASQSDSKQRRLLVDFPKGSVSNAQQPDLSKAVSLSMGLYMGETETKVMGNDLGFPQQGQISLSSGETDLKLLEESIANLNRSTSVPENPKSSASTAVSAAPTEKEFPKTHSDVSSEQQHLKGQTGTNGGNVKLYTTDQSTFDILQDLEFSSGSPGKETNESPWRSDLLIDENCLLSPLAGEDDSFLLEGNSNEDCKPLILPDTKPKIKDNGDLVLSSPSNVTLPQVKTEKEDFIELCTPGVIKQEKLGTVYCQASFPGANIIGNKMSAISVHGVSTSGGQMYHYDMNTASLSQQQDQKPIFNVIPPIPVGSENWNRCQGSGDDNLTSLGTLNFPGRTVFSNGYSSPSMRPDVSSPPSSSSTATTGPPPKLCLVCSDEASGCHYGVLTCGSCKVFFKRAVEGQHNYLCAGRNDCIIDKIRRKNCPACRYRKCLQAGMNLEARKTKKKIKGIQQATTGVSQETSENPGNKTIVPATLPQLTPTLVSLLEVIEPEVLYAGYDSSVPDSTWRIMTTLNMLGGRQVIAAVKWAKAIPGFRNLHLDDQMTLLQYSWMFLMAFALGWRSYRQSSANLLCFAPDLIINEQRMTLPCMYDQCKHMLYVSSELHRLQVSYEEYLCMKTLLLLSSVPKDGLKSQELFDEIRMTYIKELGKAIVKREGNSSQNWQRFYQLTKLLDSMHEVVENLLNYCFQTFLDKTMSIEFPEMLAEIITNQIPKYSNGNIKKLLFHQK
Method in brief: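 Transient MRTU transfection of HepG2 (GAL4-UAS reporters, exogenous NR-GAL4 chimeras), 24 h dosing. Readout: reporter transcript via RT-PCR + capillary electrophoresis fluorescence. Positive direction vs DMSO baseline.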

[3] = molecular target: Oxysterols receptor LXR-alpha (Homo sapiens) (UniProt Q13133); test: ATG_LXRa_TRANS: Attagene TRANS-FACTORIAL HepG2 Assay for human Liver X Receptor alpha (LXRa) (AID 2282980); settings: HepG2 Attagene TRANS reporter, LXRa transactivation
Chain of Oxysterols receptor LXR-alpha (Homo sapiens) (Q13133 whole entry, looked up, the tested form may be a part): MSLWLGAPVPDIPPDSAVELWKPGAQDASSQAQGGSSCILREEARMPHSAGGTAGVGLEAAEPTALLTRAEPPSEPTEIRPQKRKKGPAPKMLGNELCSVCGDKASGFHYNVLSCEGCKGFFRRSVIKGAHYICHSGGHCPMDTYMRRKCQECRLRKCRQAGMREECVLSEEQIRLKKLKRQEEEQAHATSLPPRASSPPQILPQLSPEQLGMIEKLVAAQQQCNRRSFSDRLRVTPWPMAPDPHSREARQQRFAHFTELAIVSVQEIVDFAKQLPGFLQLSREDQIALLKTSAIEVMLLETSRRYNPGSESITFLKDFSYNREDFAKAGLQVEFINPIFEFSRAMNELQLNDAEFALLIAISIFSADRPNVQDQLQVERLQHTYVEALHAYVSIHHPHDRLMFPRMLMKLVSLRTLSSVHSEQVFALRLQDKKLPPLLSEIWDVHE
Method in brief: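 In this multiplexed TRANS system, compounds act on HepG2 cells carrying GAL4-UAS reporter units and a receptor-GAL4 fusion for 24 h. Induced reporter RNA is amplified, fluorescently labelled and sized by capillary electrophoresis, with DMSO as baseline.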

[4] = molecular target: Oxysterols receptor LXR-beta (Homo sapiens) (UniProt P55055); test: ATG_LXRb_TRANS: Attagene TRANS-FACTORIAL HepG2 Assay for human Liver X Receptor beta (LXRb) (AID 2282981); settings: HepG2 Attagene TRANS GAL4-LXRb reporter, mRNA
Chain of Oxysterols receptor LXR-beta (Homo sapiens) (P55055 whole entry, looked up, the tested form may be a part): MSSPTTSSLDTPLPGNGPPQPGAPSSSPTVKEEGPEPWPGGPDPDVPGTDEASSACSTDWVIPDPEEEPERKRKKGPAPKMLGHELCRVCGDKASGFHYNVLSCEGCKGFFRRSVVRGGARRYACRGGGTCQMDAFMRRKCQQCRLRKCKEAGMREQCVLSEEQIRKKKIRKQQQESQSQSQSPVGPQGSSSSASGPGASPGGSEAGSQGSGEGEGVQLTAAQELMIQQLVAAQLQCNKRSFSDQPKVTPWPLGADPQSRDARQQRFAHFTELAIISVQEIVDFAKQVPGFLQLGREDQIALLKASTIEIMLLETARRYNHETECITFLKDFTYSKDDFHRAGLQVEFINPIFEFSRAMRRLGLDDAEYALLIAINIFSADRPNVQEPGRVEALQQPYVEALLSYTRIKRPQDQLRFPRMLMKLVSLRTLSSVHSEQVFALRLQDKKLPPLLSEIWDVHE
Method in brief: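 Cells: HepG2, transiently transfected with GAL4-UAS reporter units plus LXRb-Gal4 fusion. Treatment: 24 h. Detection: reporter mRNA by RT-PCR, 6-FAM labelling, HpaI digestion, capillary electrophoresis.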

[5] = molecular target: Nuclear receptor subfamily 4 group A member 2 (Homo sapiens) (UniProt P43354); test: ATG_NURR1_TRANS: Attagene TRANS-FACTORIAL HepG2 Assay for human Nuclear Receptor Related Protein 1 (NURR1) (AID 2282985); settings: HepG2 Attagene TRANS reporter, mRNA readout
Chain of Nuclear receptor subfamily 4 group A member 2 (Homo sapiens) (P43354 whole entry, looked up): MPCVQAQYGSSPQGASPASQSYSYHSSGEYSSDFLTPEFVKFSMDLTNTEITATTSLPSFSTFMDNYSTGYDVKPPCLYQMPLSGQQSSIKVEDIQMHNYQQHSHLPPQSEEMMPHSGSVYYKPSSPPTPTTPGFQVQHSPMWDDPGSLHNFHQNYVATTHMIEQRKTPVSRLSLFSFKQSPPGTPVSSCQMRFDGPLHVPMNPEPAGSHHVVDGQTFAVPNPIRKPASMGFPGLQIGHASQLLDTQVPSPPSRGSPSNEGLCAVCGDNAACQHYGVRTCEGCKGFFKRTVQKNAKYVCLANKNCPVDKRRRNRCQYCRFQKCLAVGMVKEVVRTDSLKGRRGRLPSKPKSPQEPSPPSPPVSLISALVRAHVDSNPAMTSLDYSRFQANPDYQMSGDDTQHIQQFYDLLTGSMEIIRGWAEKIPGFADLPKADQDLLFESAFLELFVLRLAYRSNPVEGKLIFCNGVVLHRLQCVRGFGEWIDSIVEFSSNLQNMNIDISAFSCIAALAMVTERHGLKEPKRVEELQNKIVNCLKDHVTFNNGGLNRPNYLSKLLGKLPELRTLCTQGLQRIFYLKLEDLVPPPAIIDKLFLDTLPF
Method in brief: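 Cells: HepG2, transiently transfected. Exposure: 24 h. Detection: fluorescence of labelled RT-PCR products separated by capillary electrophoresis; upward fit versus DMSO.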

[6] = molecular target: human Peroxisome Proliferator-activated Receptor alpha (PPARa), PPARA (gene 5465) (UniProt Q07869); test: ATG_PPARa_TRANS: Attagene TRANS-FACTORIAL HepG2 Assay for human Peroxisome Proliferator-activated Receptor alpha (PPARa) (AID 2283001);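 as to AC50: potency for gain of reporter signal over DMSO so agonist or activator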
Chain of human Peroxisome Proliferator-activated Receptor alpha (PPARa), PPARA (gene 5465) (Q07869 whole entry, looked up, the tested form may be a part): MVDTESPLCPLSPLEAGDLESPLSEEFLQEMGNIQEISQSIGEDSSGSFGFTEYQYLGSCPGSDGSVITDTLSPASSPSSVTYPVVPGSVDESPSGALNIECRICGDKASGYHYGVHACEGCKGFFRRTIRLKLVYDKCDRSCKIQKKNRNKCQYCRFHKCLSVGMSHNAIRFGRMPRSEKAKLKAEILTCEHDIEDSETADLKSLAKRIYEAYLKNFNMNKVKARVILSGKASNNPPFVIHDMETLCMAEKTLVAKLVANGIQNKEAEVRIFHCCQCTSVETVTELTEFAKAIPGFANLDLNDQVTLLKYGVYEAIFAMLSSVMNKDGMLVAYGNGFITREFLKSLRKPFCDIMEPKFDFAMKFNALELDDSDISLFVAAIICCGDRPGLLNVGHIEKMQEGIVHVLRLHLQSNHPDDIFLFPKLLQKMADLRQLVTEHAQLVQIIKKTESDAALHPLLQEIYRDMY
Method in brief: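 Reporter transcripts from GAL4-UAS units in transfected HepG2 were quantified 24 h after dosing. Detection used reverse transcription, PCR, fluorescent primer extension and capillary electrophoresis, with DMSO as baseline.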

[7] = molecular target: Peroxisome proliferator-activated receptor gamma (Homo sapiens) (UniProt P37231); test: ATG_PPARg_TRANS: Attagene TRANS-FACTORIAL HepG2 Assay for human Peroxisome Proliferator-activated Receptor-gamma (PPARg) (AID 2283007)
Chain of Peroxisome proliferator-activated receptor gamma (Homo sapiens) (P37231 whole entry, looked up, the tested form may be a part): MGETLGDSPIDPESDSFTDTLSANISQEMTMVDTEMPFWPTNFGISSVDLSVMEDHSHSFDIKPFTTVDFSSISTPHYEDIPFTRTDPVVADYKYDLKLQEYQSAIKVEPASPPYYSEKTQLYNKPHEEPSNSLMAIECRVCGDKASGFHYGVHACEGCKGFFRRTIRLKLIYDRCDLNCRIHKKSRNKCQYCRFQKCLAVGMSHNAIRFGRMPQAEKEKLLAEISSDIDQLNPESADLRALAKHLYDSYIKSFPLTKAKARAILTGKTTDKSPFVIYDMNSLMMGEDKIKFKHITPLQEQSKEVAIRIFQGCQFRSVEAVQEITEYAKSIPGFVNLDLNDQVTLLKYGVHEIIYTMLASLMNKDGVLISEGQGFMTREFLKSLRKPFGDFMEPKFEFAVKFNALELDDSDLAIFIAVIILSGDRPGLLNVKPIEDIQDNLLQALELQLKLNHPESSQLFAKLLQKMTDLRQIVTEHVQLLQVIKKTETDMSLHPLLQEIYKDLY
Method in brief: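 Read-out: reporter mRNA induction, detected by fluorescence after RT-PCR and capillary electrophoresis. Transiently transfected human HepG2 liver cells carrying a chimeric NR-Gal4 construct were dosed for 24 h; activity was fitted upward relative to DMSO.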

[8] = molecular target: Retinoic acid receptor RXR-alpha (Homo sapiens) (UniProt P19793); test: ATG_RXRa_TRANS: Attagene TRANS-FACTORIAL HepG2 Assay for human Retinoid X Receptor alpha (RXRa) (AID 2283012)
Method in brief: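 HepG2 cells transiently transfected with multiplexed GAL4-UAS reporter units and chimeric NR-GAL4 fusions, dosed 24 h. Reporter mRNA measured by RT-PCR, FAM labelling, HpaI digestion and capillary electrophoresis; gain-of-signal fitted relative to DMSO baseline.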

[9] = ATG_XTT_Cytotoxicity: Cytotoxicity Assessment in the Attagene TRANS-FACTORIAL HepG2 Assay (AID 2283584)
Method in brief: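 24 h chemical exposure of reporter-transfected HepG2; XTT signal loss vs DMSO indicates cytotoxicity.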

[10] = ACEA_ER_AUC_viability: ACEA Biosciences xCELLigence Real-Time Cell Analysis on Estrogen Receptor Agonism for Viability (AID 2283782);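 also: continuous compound exposure with impedance area under curve over 80 h; hit means loss of impedance signal meaning reduced cell growth or viability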
Method in brief: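 T-47D; phenol red-free RPMI1640 + 10% CS-FBS; 8 conc., 1:4 serial, max 100 uM final, ≤0.5% DMSO; n = 2; continuous exposure; impedance monitored to 80 h post-dose; AUC vs DMSO.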

[11] = CCTE_Harrill_HTTr_Viability_MCF7: CCTE's 6-hour Cell Viability Assessment for the High-Throughput Transcriptomics (HTTr) Platform, in MCF-7 cells cultured in DMEM + 10% fetal bovine serum, Harrill Lab (AID 2284010; active = hit-call score of the fitted dose curve at least 0.9, where 1 is the maximum; inactive = score below 0.9)
Method in brief: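 Membrane integrity was scored by high-content imaging of propidium iodide dye exclusion after a 6 h exposure across an eight-point dilution series. Data were fitted bidirectionally relative to DMSO as negative control and baseline.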

[12] = CCTE_Harrill_HTTr_Apoptosis_MCF7: CCTE's 6-hour Apoptosis Assessment for the High-Throughput Transcriptomics (HTTr) Platform, in MCF-7 cells cultured in DMEM + 10% fetal bovine serum, Harrill Lab (AID 2284011; active = hit-call score of the fitted dose curve at least 0.9, where 1 is the maximum; inactive = score below 0.9)
Method in brief: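 Apoptosis in MCF-7 cells grown in DMEM with 10% fetal bovine serum was scored after a six hour exposure by high content imaging of caspase-3/7 activation (CellEvent Caspase 3/7 Green), with DMSO serving as negative control and baseline.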

[13] = molecular target: human RAR-related Orphan Receptor beta (RORb), RORB (gene 6096) (UniProt Q92753); test: ATG_RORb_TRANS: Attagene TRANS-FACTORIAL HepG2 Assay for human RAR-related Orphan Receptor beta (RORb) (AID 2283010)
Method in brief: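 HepG2 cells were transiently transfected with multiplexed GAL4-UAS reporter units expressing chimeric nuclear receptor–GAL4 proteins, then dosed for 24 h. Reporter mRNA was quantified by RT-PCR with fluorescent labelling and capillary electrophoresis; gain of signal was fitted relative to DMSO.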

[14] = molecular target: human RAR-related Orphan Receptor gamma (RORg), RORC (gene 6097) (UniProt P51449); test: ATG_RORg_TRANS: Attagene TRANS-FACTORIAL HepG2 Assay for human RAR-related Orphan Receptor gamma (RORg) (AID 2283011)
Chain of human RAR-related Orphan Receptor gamma (RORg), RORC (gene 6097) (P51449 whole entry, looked up, the tested form may be a part): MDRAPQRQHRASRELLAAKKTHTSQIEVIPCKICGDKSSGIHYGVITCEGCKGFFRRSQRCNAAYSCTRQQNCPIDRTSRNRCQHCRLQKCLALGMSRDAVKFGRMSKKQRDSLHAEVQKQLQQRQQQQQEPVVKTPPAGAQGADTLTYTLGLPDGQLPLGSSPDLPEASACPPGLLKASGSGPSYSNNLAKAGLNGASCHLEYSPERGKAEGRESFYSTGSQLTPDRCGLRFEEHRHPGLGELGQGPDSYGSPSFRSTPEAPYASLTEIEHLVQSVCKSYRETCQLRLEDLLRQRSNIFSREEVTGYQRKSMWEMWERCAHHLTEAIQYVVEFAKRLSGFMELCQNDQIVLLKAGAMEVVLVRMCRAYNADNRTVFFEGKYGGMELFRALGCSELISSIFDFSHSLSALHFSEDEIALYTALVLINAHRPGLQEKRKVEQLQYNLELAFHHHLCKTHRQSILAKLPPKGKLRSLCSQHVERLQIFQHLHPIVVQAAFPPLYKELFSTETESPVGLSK
Method in brief: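 Chimeric RORg-Gal4 transactivation in transfected HepG2; 24 h exposure; RT-PCR/capillary electrophoresis readout of reporter mRNA, DMSO baseline.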

[15] = molecular target: human Thyroid Receptor alpha (THRa1), THRA (gene 7067) (UniProt P10827); test: ATG_THRa1_TRANS: Attagene TRANS-FACTORIAL HepG2 Assay for human Thyroid Receptor alpha (THRa1) (AID 2283014)
Method in brief: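 Measured here is mRNA from a GAL4-UAS reporter in transfected HepG2 cells carrying a Gal4-fused receptor, 24 h post-dose. DMSO served as negative control and baseline.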

[16] = molecular target: human Vitamin D Receptor (VDR), VDR (gene 7421) (UniProt P11473); test: ATG_VDR_TRANS: Attagene TRANS-FACTORIAL HepG2 Assay for human Vitamin D Receptor (VDR) (AID 2283022)
Method in brief: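 Multiplexed TRANS reporter in HepG2; 24 h treatment; reporter mRNA by RT-PCR plus capillary electrophoresis; upregulation scored relative to DMSO.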

[17] = TOX21_p53_BLA_p3_viability: Viability Assessment in the Tox21 HCT-116 p53 Agonism Beta-lactamase Assay, Phase 3 (AID 2283593);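 also: cells exposed to compound for 16 h before reading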
Method in brief: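 Cellular ATP was quantified by CellTiter-Glo luminescence, read after 30 min at room temperature. Beforehand, HCT116 cells (4000/well) received compound 5 h post-seeding, 217-fold diluted from DMSO, then incubated 16 h at 37C.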

[18] = TOX21_p53_BLA_p4_viability: Viability Assessment in the Tox21 HCT-116 p53 Agonism Beta-lactamase Assay, Phase 4 (AID 2283597);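 also: hits lower the luminescence signal meaning cytotoxicity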
Method in brief: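 Luminescent ATP readout (CellTiter-Glo, 30 min, room temperature) in the same wells as the p53 bla ratio. HCT116 cells were treated for 16 h at 37C with DMSO-dissolved compounds.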

[19] = molecular target: Bile acid receptor (Homo sapiens) (UniProt Q96RI1); test: ATG_IR1_CIS: Attagene CIS-FACTORIAL HepG2 Assay for human Nuclear Receptor Subfamily 1 Group H Member 4 (NR1H4), IR1 submotif (AID 2282946; active = hit-call score of the fitted dose curve at least 0.9, where 1 is the maximum; inactive = score below 0.9); settings: IR1 reporter transcription, actives raise or lower the signal
Chain of Bile acid receptor (Homo sapiens) (Q96RI1 whole entry, looked up, the tested form may be a part): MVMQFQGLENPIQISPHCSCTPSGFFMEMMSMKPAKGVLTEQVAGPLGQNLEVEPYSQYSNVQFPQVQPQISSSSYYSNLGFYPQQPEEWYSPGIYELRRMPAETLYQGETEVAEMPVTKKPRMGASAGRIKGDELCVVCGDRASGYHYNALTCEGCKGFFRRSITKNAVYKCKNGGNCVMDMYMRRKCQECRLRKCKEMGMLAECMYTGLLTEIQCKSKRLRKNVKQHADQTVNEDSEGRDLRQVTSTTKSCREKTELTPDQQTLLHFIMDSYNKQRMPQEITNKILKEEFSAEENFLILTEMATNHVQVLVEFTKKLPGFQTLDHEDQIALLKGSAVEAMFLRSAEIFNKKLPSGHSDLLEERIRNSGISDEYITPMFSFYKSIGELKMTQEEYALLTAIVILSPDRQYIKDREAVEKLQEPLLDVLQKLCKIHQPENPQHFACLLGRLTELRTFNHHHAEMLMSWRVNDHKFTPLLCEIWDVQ
Method in brief: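 Cells (human HepG2) carry transiently transfected cis-promoter reporter transcription units. Compounds are incubated 24 h, total RNA is reverse-transcribed and amplified, and labelled fragments are resolved by capillary electrophoresis. Curves use DMSO as baseline.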

[20] = molecular target: Nuclear receptor subfamily 1 group I member 3 (Homo sapiens) (UniProt Q14994); test: ATG_CAR_TRANS: Attagene TRANS-FACTORIAL HepG2 Assay for human Constitutive Androstane Receptor (CAR) (AID 2282969); settings: HepG2 Attagene TRANS-FACTORIAL CAR reporter;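 also: activators raise reporter mRNA above DMSO so AC50 marks induction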
Chain of Nuclear receptor subfamily 1 group I member 3 (Homo sapiens) (Q14994 whole entry, looked up, the tested form may be a part): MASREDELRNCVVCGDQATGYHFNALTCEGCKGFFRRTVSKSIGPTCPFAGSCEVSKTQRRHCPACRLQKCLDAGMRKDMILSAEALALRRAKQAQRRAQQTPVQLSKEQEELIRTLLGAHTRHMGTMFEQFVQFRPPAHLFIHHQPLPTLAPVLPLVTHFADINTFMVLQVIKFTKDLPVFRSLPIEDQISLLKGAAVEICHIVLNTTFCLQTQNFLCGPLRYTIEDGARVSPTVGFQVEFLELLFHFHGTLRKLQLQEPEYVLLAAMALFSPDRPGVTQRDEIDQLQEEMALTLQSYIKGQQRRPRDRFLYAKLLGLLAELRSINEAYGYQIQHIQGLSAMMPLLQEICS
Method in brief: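 Readout is reporter mRNA induction, quantified by fluorescent primer extension and capillary electrophoresis after RT-PCR. Cells were HepG2 transiently carrying chimeric NR-Gal4 constructs with GAL4-UAS reporters, treated for 24 h; activity scored upward from DMSO.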

Measured: AC50

Cc1cc(O)cc(C)c1Cl
inactive: [2] | [3] | [4] | [5] | [6] | [7] | [8] | [9] | [11] | [12]
active: [1] 37.1 µM | [10] 81.1 µM

COC(=O)c1ccccc1
inactive: [1] | [3] | [4] | [5] | [13] | [14] | [15] | [16] | [9] | [17] | [18]

Oc1ccc(Cl)cc1C1CCCC1
active: [19] 57.8 µM | [5] 8.65 µM | [6] 39.1 µM | [7] 33.4 µM | [18] 66.6 µM
inactive: [1] | [3] | [4] | [15] | [9] | [17] | [11] | [12]

COc1cccc(OC)c1C(=O)O
inactive: [20] | [3] | [4] | [14] | [16] | [18] | [10]

CCCCCCCCCCCCCCCCCC[N+](C)(C)C
inactive: [20] | [3] | [4] | [5] | [8] | [16] | [9]
active: [19] 45.2 µM | [1] 6.2 µM | [2] 11.8 µM | [6] 40.9 µM | [7] 32.7 µM | [17] 46.2 µM | [18] 65.7 µM

C=C1CC[C@H]2C[C@@H]1C2(C)C
inactive: [1] | [3] | [4] | [5] | [7] | [14] | [16] | [10]

Cc1ccccc1S(N)(=O)=O
inactive: [19] | [20] | [3] | [4] | [5] | [8] | [15] | [9] | [17] | [18] | [10]

NCc1ccccc1
inactive: [20] | [2] | [4] | [14] | [17] | [18] | [11] | [12]
active: [10] 50 µM

CC1=CCCC(C)(C)C12CCC(C)O2 (stereo unspecified)
active: [10] 60.7 µM
inactive: [19] | [3] | [4] | [13] | [8] | [9] | [18]

CCCCCCCCCCCCCC
inactive: [20] | [3] | [5] | [8] | [16] | [9] | [10] | [11] | [12]

CN(C)N=Nc1ccccc1
inactive: [3] | [4] | [5] | [14] | [8] | [15] | [9] | [18]

CCCC(=O)OC
inactive: [4] | [5] | [6] | [7] | [14] | [16] | [17]

O=C(C1CCCCC1)N1CC(=O)N2CCc3ccccc3C2C1 (stereo unspecified)
inactive: [1] | [2] | [5] | [6] | [7] | [8] | [16] | [11] | [12]
